PubChem BioAssay (Tox21)
Records with an inconclusive call do not appear. Calls of active or inactive are those of the source. Unless noted, calls follow the shape of the dose curve; as a rule, active = well fitted curve in the direction sought with a large enough effect in the repeat runs; inconclusive = weak or mixed curves; inactive = no such curve, though single readings can be large; an effect the other way counts as inactive or inconclusive.

How the values were obtained:
[1] = qHTS assay to identify small molecule agonists of the peroxisome proliferator-activated receptor delta (PPARd) signaling pathway - cell viability counter screen (AID 743211); also: nearly all actives have a fitted effect of over 55% in size
Summary of the method: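 Viability was measured as CellTiter-Glo luminescence (30 min, room temperature) in the same wells as the beta-lactamase readout. GeneBLAzer PPARd UAS-bla HEK293H cells received compound after 5 h plating and were incubated 17 h at 37 C.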

[2] = biological target: Peroxisome proliferator-activated receptor delta (Homo sapiens) (UniProt Q03181); test: qHTS assay to identify small molecule agonists of the peroxisome proliferator-activated receptor delta (PPARd) signaling pathway (AID 743212; calls by dose curve)
Summary of the method: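 GeneBLAzer PPARd UAS-bla HEK293H cells (beta-lactamase reporter under UAS control), plated and rested 5 h at 37 C, then exposed to compounds in DMSO at 37 C; LiveBLAzer B/G FRET substrate added, 2 h room temperature, fluorescence read.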

[3] = qHTS assay to identify small molecule antagonists of the peroxisome proliferator-activated receptor delta (PPARd) signaling pathway - cell viability counter screen (AID 743213); also: nearly all actives have a fitted effect of over 50% in size
Summary of the method: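 HEK293H PPARd UAS-bla cells, 5 h pre-incubation, compound + L165041 300 nM final, 17 h 37 C; B/G FRET substrate 2 h RT; then CellTiter-Glo 30 min RT, luminescence.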

[4] = biological target: Peroxisome proliferator-activated receptor delta (Homo sapiens) (UniProt Q03181); test: qHTS assay to identify small molecule antagonists of the peroxisome proliferator-activated receptor delta (PPARd) signaling pathway (AID 743215; active = well fitted inhibition curve with a large enough effect in the signal ratio in the repeat runs, not every such curve was filed as active; the % refers to the signal ratio;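 also: cells stimulated with agonist L165041 at 300 nM final during compound exposure; series mostly up to about 62 µM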)
Summary of the method: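 Antagonist-mode beta-lactamase reporter screen: HEK293H cells with UAS-bla under PPARd control, stimulated by 300 nM L165041 (final) alongside test compound for 17 h at 37 C, then FRET fluorescence after 2 h substrate incubation.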

[5] = biological target: Bile acid receptor (Homo sapiens) (UniProt Q96RI1); test: qHTS assay to identify small molecule antagonists of the farnesoid-X-receptor (FXR) signaling pathway (AID 743217; active = well fitted inhibition curve with a large enough effect in the signal ratio in the repeat runs, not every such curve was filed as active; the % refers to the signal ratio)
Summary of the method: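 Beta-lactamase reporter under UAS control in HEK 293T cells; compound exposure 16 h at 37 °C in the presence of chenodeoxycholic acid (50 uM final); signal from B/G FRET substrate after 2 h at room temperature.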

[6] = qHTS assay to identify small molecule agonists of the farnesoid-X-receptor (FXR) signaling pathway - cell viability counter screen (AID 743218); also: nearly all actives have a fitted effect of over 45% in size
Summary of the method: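 In GeneBLAzer FXR-UAS-bla HEK 293T cells, compounds act for 16 h at 37 C. Cell viability is then scored in the reporter wells by CellTiter-Glo, 30 min at RT, luminescence.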

[7] = biological target: Bile acid receptor (Homo sapiens) (UniProt Q96RI1); test: qHTS assay to identify small molecule agonists of the farnesoid-X-receptor (FXR) signaling pathway (AID 743220; active = well fitted activation curve with a large enough effect in the signal ratio in the repeat runs, not every such curve was filed as active; the % refers to the signal ratio)
Summary of the method: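 Beta-lactamase reporter under UAS control in GeneBLAzer FXR HEK 293T cells (5000/well) measured with LiveBLAzer FRET substrate after 2 h at room temperature. Compound exposure lasted 16 h at 37C.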

[8] = qHTS assay to identify small molecule antagonists of the farnesoid-X-receptor (FXR) signaling pathway - cell viability counter screen (AID 743221; active = well fitted cell-killing curve with a large enough effect in the repeat runs, not every such curve was filed as active; also: nearly all actives have a fitted effect of over 50% in size)
Summary of the method: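 Cytotoxicity counter screen run in the FXR-bla reporter wells: HEK 293T cells exposed to compound with 50 uM (final) chenodeoxycholic acid for 16 h, 37 C, then viability measured by CellTiter-Glo luminescence after 30 min, room temperature.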

[9] = biological target: Vitamin D3 receptor (Homo sapiens) (UniProt P11473); test: qHTS assay to identify small molecule antagonists of the vitamin D receptor (VDR) signaling pathway (AID 743223; active = well fitted inhibition curve with a large enough effect in the signal ratio in the repeat runs, not every such curve was filed as active; the % refers to the signal ratio)
Summary of the method: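 Antagonist mode: compound added to VDR-bla cells alongside agonist 1alpha,25-dihydroxyvitamin D3 (3 nM final), incubation 16 h at 37C. Read-out is LiveBLAzer FRET fluorescence, 2 h at room temperature.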

[10] = biological target: Vitamin D3 receptor (Homo sapiens) (UniProt P11473); test: qHTS assay to identify small molecule agonists of the vitamin D receptor (VDR) signaling pathway (AID 743222; calls by dose curve)
Summary of the method: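 Agonist activity measured in VDR-bla reporter cells. Exposure 16 h, 37C, 5% CO2; detection by B/G FRET substrate, 2 h RT.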

Measured: Potency

Sequence of Bile acid receptor (Homo sapiens) (Q96RI1 whole entry, looked up): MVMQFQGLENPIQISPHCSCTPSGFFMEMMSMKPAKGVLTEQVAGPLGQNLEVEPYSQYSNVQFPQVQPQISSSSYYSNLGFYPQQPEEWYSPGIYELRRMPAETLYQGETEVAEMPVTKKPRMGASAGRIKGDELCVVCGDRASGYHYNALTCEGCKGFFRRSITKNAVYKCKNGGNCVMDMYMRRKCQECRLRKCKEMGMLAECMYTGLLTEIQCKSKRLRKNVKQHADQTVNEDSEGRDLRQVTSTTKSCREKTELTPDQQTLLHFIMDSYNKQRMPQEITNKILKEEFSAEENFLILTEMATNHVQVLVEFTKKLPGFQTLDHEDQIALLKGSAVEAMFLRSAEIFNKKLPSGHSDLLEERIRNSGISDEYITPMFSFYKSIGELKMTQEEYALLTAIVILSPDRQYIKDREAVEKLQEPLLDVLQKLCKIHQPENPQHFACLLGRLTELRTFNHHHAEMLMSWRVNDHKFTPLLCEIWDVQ
Sequence of Peroxisome proliferator-activated receptor delta (Homo sapiens) (Q03181 whole entry, looked up): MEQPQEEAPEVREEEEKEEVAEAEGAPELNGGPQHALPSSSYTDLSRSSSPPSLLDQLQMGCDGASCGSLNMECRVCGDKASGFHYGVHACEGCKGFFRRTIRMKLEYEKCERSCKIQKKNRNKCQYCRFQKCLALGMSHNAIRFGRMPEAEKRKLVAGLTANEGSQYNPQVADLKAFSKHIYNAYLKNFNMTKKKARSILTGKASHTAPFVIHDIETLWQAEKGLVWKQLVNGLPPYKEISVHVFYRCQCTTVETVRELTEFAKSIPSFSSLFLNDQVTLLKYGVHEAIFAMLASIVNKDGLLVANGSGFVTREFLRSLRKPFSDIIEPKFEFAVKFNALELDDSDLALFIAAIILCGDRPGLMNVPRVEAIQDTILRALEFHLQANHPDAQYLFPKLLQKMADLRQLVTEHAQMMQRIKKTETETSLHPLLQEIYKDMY
Sequence of Vitamin D3 receptor (Homo sapiens) (P11473 whole entry, looked up): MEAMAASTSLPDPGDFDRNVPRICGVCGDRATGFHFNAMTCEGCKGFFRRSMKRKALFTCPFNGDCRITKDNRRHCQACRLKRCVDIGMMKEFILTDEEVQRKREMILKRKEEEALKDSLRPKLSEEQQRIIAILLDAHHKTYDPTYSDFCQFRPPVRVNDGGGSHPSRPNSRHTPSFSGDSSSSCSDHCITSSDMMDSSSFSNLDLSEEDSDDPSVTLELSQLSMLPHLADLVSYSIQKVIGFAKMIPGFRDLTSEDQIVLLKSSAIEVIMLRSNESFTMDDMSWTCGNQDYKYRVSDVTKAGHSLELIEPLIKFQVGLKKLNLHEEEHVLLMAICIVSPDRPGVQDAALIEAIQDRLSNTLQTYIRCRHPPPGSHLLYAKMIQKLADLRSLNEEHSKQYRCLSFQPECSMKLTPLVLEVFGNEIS

CCC(CO)(CO)CO
not listed: [9] | [10]
inactive: all other assays above

CCC(C)(C)C(=O)O
not listed: [10]
inactive: all other assays above

CCOC(=O)Oc1ccc(CCNC(=O)[C@H](CCSC)NC(C)=O)cc1OC(=O)OCC
inactive: [1] | [2] | [3] | [4] | [6]

Cc1ccc(Cl)cc1N
not listed: [8]
inactive: all other assays above

Oc1cccc2[nH]ccc12
not listed: [8] | [9] | [10]
inactive: all other assays above

CC(=O)NNC(C)=O
not listed: [10]
inactive: all other assays above

O=C(O)CNC(=O)c1ccccc1I
not listed: [7] | [9]
inactive: all other assays above

CC/C=C\C/C=C\C/C=C\CCCCCCCC(=O)OCC
not listed: [9] | [10]
inactive: all other assays above

O=c1[nH]c2cc(C(F)(F)F)c(N3CCOCC3)cc2n(CP(=O)(O)O)c1=O
not listed: [8] | [9] | [10]
inactive: all other assays above

CC(=O)C(C)=O
inactive: all assays above

CSSc1ccoc1C
not listed: [6] | [9] | [10]
inactive: all other assays above

CC(=O)c1ccc[nH]1
not listed: [9] | [10]
inactive: all other assays above

CC(C)COC(=O)c1ccc(O)cc1
inactive: all assays above

Cc1ccccc1S(N)(=O)=O
inactive: all assays above

O=[N+]([O-])c1ccc2ncccc2c1
not listed: [6]
inactive: all other assays above

CC(CO)(CO)C(=O)O
inactive: all assays above

O=C(O)CCCc1c[nH]c2ccccc12
not listed: [9] | [10]
inactive: all other assays above

CCCCCCCCCCCCCCCC(=O)OCC
not listed: [9] | [10]
inactive: all other assays above

C1CCCCC1
not listed: [9] | [10]
inactive: all other assays above

CC(C)OC(=O)c1ccccc1C(=O)OC(C)C
not listed: [6] | [8] | [9]
inactive: all other assays above

Cc1cc([N+](=O)[O-])ccc1N
inactive: all assays above

CC(O)Cn1cnc2c1c(=O)n(C)c(=O)n2C (configuration not stated)
inactive: all assays above

Cc1cccc(C)c1NC(=O)c1cc(S(N)(=O)=O)c(Cl)cc1O
not listed: [8]
inactive: all other assays above

O=C1OC[C@H](Cc2cccc(O)c2)[C@H]1Cc1cccc(O)c1
inactive: [1] | [2] | [3] | [4] | [6]

CCOC(=O)c1ccc(NC(=O)CN2CCCCC2)cc1
inactive: [1] | [2] | [3] | [4]

CC(C)C(O)C(C)(C)CO (configuration not stated)
inactive: all assays above

C=C(C)c1ccccc1
inactive: all assays above

O=C(O)CCS
inactive: all assays above

Cc1oc(=O)oc1COC(=O)[C@@H]1N2C(=O)[C@@H](NC(=O)[C@H](N)c3ccccc3)[C@H]2SC1(C)C
not listed: [9]
inactive: all other assays above

CCC(=O)OCc1ccc(OC)cc1
not listed: [9]
inactive: all other assays above

CC1=C2[C@@H]([C@H](C)CC[C@H]2/C=C(\C)C(=O)O)[C@H](O)C1
not listed: [9] | [10]
inactive: all other assays above

ClC1=C(Cl)C1(Cl)Cl
inactive: all assays above

CSCC[C@H](NC(=O)[C@H](Cc1c[nH]c2ccccc12)NC(=O)CCNC(=O)OC(C)(C)C)C(=O)N[C@@H](CC(=O)O)C(=O)N[C@@H](Cc1ccccc1)C(N)=O
not listed: [9] | [10]
inactive: all other assays above

CC(=O)OCCC(C)CC(C)(C)C (configuration not stated)
not listed: [6] | [10]
inactive: all other assays above

CC(C)(C)C(O)/C=C/c1ccc2c(c1)OCO2 (configuration not stated)
not listed: [9]
inactive: all other assays above

CCOC(=O)C(C)O (configuration not stated)
not listed: [9]
inactive: all other assays above

COC1CCC=CO1 (configuration not stated)
inactive: [1] | [2] | [3] | [4] | [6]

CCN(CC)C(=O)N1CCN(C)CC1
not listed: [6]
inactive: all other assays above

CC(=O)C(=O)CC(C)C
not listed: [5] | [7]
inactive: all other assays above

COc1ccc(C(=O)NCc2ccc(OCCN(C)C)cc2)cc1OC
not listed: [5] | [7] | [9]
inactive: all other assays above

CC(C)N(C)C
not listed: [5] | [7] | [10]
inactive: all other assays above

COC(CC(C)CCCC(C)(C)O)OC (configuration not stated)
not listed: [5] | [7] | [9]
inactive: all other assays above

CNCc1ccc(NC(=O)c2c[nH]c3c2C(=O)CCC3)cc1
not listed: [5] | [7] | [10]
inactive: all other assays above

Cc1cn([C@H]2C[C@H](F)[C@@H](CO)O2)c(=O)[nH]c1=O
not listed: [5] | [7]
inactive: all other assays above

FC(F)(F)C(F)(F)C(F)(F)C(F)(F)CCI
inactive: [1] | [2] | [3] | [4] | [6] | [8]

O=S(=O)(Cl)c1c(Cl)cccc1Cl
inactive: [1] | [2] | [3] | [4] | [6] | [8]

CC(C)(C(=O)c1cccnc1)c1cccnc1
not listed: [5] | [7]
inactive: all other assays above

COc1ccc(CCN(C)CCCN2CCc3cc(OC)c(OC)cc3CC2=O)cc1OC
inactive: [1] | [2] | [3] | [4] | [6] | [8]

O=C(C(=O)c1ccco1)c1ccco1
not listed: [5] | [7] | [10]
inactive: all other assays above

CC(=O)OC(C)C[N+](C)(C)C (configuration not stated)
not listed: [5] | [7]
inactive: all other assays above

Nc1ccc(NC(=O)c2ccc(N)cc2)cc1
inactive: [1] | [2] | [3] | [4] | [6] | [8]

C=Cc1ccc(OC(C)=O)cc1
not listed: [5] | [7] | [9]
inactive: all other assays above

O=C1[C@@H]2[C@H]3CC[C@H](C3)[C@@H]2C(=O)N1CCCCN1CCN(c2ncccn2)CC1
not listed: [5] | [7] | [9]
inactive: all other assays above

O=C(Nc1ccc(C(=O)O)c(O)c1)c1ccccc1
not listed: [5] | [7]
inactive: all other assays above

CCCc1nc2c(C)cc(-c3nc4ccccc4n3C)cc2n1Cc1ccc(-c2ccccc2C(=O)O)cc1
not listed: [5] | [7] | [10]
inactive: all other assays above
